Rab9 promoter act = activators of Rab9 promoter | Huh7 Rab9 promoter-luciferase reporter, luminescence, 24 h | Potency, µM (top dose mostly 9.22 µM), most hits filed as activators | 320,000 compounds, 2.8% hits; note: nearly all actives have a fitted effect of over 60% in size
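Steps: seed 1500 Huh7 Rab9-luc cells per well, rest 2 h at 37 °C; add compound in DMSO; incubate 24 h; add luciferase reagent, 10 min ambient; read luminescence.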
NPC1 promoter act = activators of NPC1 promoter; Huh7 NPC1 promoter luciferase reporter, 24 h; Potency, µM (doses to about 9.22 µM), actives largely listed as activators; 320,000 compounds, 2.4% hits; note: nearly all actives have a fitted effect of over 60% in size
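Cells: Huh7 expressing luciferase under the NPC1 promoter, 1500/well. Seeded 2 h, compound added, incubated 24 h at 37 °C. Luciferase reagent, 10 min ambient, then luminescence.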
FLuc counter = counter-screen for miR-21 project: firefly luciferase inhibitors or activators | P08659 | purified FLuc, Km substrates, luminescence inhibition | 360,000 compounds, 6.9% hits | Potency, µM (highest dose often 57.5 µM), most hits filed as inhibitors; note: nearly all actives have a fitted effect of over 55% in size
Target sequence (P08659 whole entry, looked up): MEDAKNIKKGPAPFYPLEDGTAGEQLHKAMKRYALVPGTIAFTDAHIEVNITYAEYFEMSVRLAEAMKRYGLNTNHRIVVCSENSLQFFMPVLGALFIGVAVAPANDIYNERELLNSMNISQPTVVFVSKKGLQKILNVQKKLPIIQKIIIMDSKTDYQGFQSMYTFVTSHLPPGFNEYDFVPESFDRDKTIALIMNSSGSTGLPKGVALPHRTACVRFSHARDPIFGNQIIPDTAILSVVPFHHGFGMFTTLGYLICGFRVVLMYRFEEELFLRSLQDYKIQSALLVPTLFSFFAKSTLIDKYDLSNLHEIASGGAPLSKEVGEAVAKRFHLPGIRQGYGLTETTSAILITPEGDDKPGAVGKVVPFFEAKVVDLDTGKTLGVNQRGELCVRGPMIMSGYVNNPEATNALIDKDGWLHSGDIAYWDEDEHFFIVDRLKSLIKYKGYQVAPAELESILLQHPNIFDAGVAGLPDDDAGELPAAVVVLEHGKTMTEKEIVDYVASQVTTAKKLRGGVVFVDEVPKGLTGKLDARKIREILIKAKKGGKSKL
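Purified P. pyralis luciferase (10nM final) with 10uM D-luciferin and 10uM ATP (Km levels) in 50mM Tris acetate pH 7.5, 10mM Mg acetate, 0.01% Tween-20, 0.05% BSA; qHTS 6-point titration, ~60 µM downward; luminescence read.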
Luc counter = Kinase-Glo luciferase inhibition (counter-screen); Q27757; Kinase-Glo luciferase, ATP luminescence, 8 min; Potency, µM (doses to about 38.3 µM), hits mostly inhibitors; 200,000 compounds, 0.28% hits; AID 1379; note: nearly all actives have a fitted effect of over 60% in size
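Substrate mix (final 50 mM imidazole pH 7.2, 50 mM KCl, 7 mM MgCl2, 10 uM ATP, 0.01% Tween 20, 0.05% BSA) plus pin-tool compound, then Kinase-Glo detection mix; 8 min ambient, luminescence read.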
SMN2 splice up = SMN2 splice variant enhancement; HEK293 SMN2-luciferase splicing reporter, luminescence, 30-36 h; Potency, µM (titrated, usually from 46.1 µM), usual class: activators; 210,000 compounds, 2.8% hits; AID 1458; note: nearly all actives have a fitted effect of over 55% in size
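qHTS luciferase splicing reporter: luminescence rises when SMN2 exon 7 is included in transfected HEK293 cells. Compound exposure lasted 30-36 h at 37C, with 4.5 mM final sodium butyrate as control, followed by a ONE-Glo read.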
ELG1 genotoxic = genotoxicity induction in ELG1-luciferase HEK293T cells; HEK293T ELG1-luciferase reporter, luminescence, 16 h; Potency, µM (top dose mostly 46 µM), usual class: activators; 330,000 compounds, 1.3% hits; note: nearly all actives have a fitted effect of over 60% in size
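16 hr compound incubation (37 °C, 5% CO2) of HEK293T cells carrying luciferase-tagged ELG1; luciferase then measured by ONE-Glo luminescence after 30 min at RT.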
Of the large screens only hits and unclear results are named; the others gave an inactive call. Only some compounds are listed: those with a hit (about 7.4% of all), similar ones and a draw of the others. Calls come from the whole dose curve; as a rule, active = well fitted curve in the direction sought with a large enough effect; inconclusive = small, poorly fitted or top-dose-only effect, or another doubt; inactive = no such curve, though single readings can be large; an effect the other way counts as inactive or inconclusive.

Cc1ccc(C2=Nc3ccccc3N(CC(=O)NCc3ccccc3Cl)C(=O)C2)cc1C	FLuc counter 9.53µM (no result: Rab9 promoter act, NPC1 promoter act, Luc counter, SMN2 splice up, ELG1 genotoxic)
Cc1ccnc(NC(=O)CCCc2ccccc2)c1	Rab9 promoter act inconclusive, NPC1 promoter act inconclusive, FLuc counter 23.9µM, SMN2 splice up inconclusive
Cc1ccc(/C=N/Nc2ccc(Cl)c(C(=O)O)c2)s1	Rab9 promoter act 0.32µM, NPC1 promoter act 0.32µM, FLuc counter 4.8µM, SMN2 splice up 0.89µM, ELG1 genotoxic inconclusive
Cc1ccnc(NC(=O)CCNC(=O)c2ccc(Cl)cc2)c1	none (no result: Luc counter, SMN2 splice up)
O=C(OCC(=O)c1ccc[nH]1)c1ccccc1	Rab9 promoter act inconclusive, FLuc counter 17µM, ELG1 genotoxic inconclusive
Cc1cccc(-n2c(CCCN3C(=O)c4ccccc4C3=O)nc3ccccc3c2=O)n1	ELG1 genotoxic 23.1µM
Cc1ccsc1C(=O)N/N=C/c1ccc2c(c1)OCO2	Rab9 promoter act 0.631µM, NPC1 promoter act 0.708µM, FLuc counter 1.51µM, Luc counter 2µM, SMN2 splice up 2.51µM, ELG1 genotoxic 2.31µM
Cc1ccnc(NC(=O)CNC(=O)Cc2cccc3ccccc23)c1	FLuc counter 23.9µM, ELG1 genotoxic 14.6µM (no result: Luc counter, SMN2 splice up)
COc1ccc(NC(=O)CCc2c(C)nc3nc(CNC(=O)OC(C)(C)C)nn3c2C)cc1OC	none (no result: Rab9 promoter act, NPC1 promoter act, Luc counter, ELG1 genotoxic)
Cc1ccc(NC(=S)NNC(=O)c2ccco2)cc1	Rab9 promoter act inconclusive, FLuc counter inconclusive, SMN2 splice up 11.2µM
CCOc1ccc(C(=O)c2cn(Cc3ccc(Cl)cc3)c3cc(OC)c(OC)cc3c2=O)cc1	none (no result: Rab9 promoter act, NPC1 promoter act, Luc counter, ELG1 genotoxic)
COc1cc(/C=N/O)ccc1OCc1ccc(Cl)cc1	Rab9 promoter act 0.4µM, NPC1 promoter act 0.63µM, FLuc counter 1.3µM, SMN2 splice up 6.3µM, ELG1 genotoxic 2.1µM
N#Cc1ccc(NCC(=O)Nc2ccc3c(c2)OCCO3)cc1	FLuc counter inconclusive
O=C(NCC1CC1)Nc1cccc(Cl)c1	FLuc counter inconclusive (no result: Luc counter, SMN2 splice up)
CCC(Cc1ccccc1)NC(=O)c1csc2c1CCCCC2 (stereo not given)	none (no result: Rab9 promoter act, NPC1 promoter act, Luc counter, ELG1 genotoxic)
CSc1nsc(N/N=C/c2ccccc2)c1C#N	FLuc counter inconclusive
Cc1cccc(CCNC(=O)c2sc3nc4n(c(=O)c3c2C)CCCC4)c1	FLuc counter 13.5µM (no result: Rab9 promoter act, NPC1 promoter act, Luc counter, SMN2 splice up, ELG1 genotoxic)
O=C(N/N=C/c1ccc[nH]1)c1ccc2c(c1)OCO2	FLuc counter 13µM, SMN2 splice up inconclusive, ELG1 genotoxic inconclusive
CCCCNC(=O)CCCN1C(=O)CCn2nc(-c3cccn3C)cc21	none (no result: Rab9 promoter act, NPC1 promoter act, Luc counter, SMN2 splice up, ELG1 genotoxic)
O=C(CN1C(=O)CCc2cc(S(=O)(=O)N3CCOCC3)ccc21)NCc1ccccc1Cl	none (no result: Rab9 promoter act, NPC1 promoter act, Luc counter, SMN2 splice up, ELG1 genotoxic)
Cc1cc(=O)n(CC(=O)N2CCCCC2)c2c1c(C)nn2C	none (no result: Rab9 promoter act, NPC1 promoter act, Luc counter, SMN2 splice up, ELG1 genotoxic)
CCN(CC)c1ccc(NC(=O)C2CCCN(S(=O)(=O)c3ccc4c(c3)oc(=O)n4C)C2)c(C)c1 (stereo not given)	none (no result: Rab9 promoter act, NPC1 promoter act, Luc counter, ELG1 genotoxic)
CN(C)S(=O)(=O)c1ccc(NC(=O)c2cc3ccccc3o2)cc1	Rab9 promoter act inconclusive, NPC1 promoter act inconclusive, FLuc counter 15.1µM
O=C(NCCCN1CCN(c2ccccc2F)CC1)c1ccc2nc(N3CCCCC3)sc2c1	FLuc counter inconclusive, SMN2 splice up 5.62µM (no result: Rab9 promoter act, NPC1 promoter act, Luc counter, ELG1 genotoxic)
Cc1cc(C)n(-c2nc(C)c(C)c(=O)n2CC(=O)Nc2ccc(OC(F)(F)F)cc2)n1	none (no result: Rab9 promoter act, NPC1 promoter act, Luc counter, SMN2 splice up, ELG1 genotoxic)
Cc1cccc(NC(=O)c2c(C)nc3ccccn23)c1	Rab9 promoter act inconclusive, FLuc counter inconclusive, SMN2 splice up inconclusive
CCOc1ccccc1NC(=O)C(C)N(c1ccccc1)S(C)(=O)=O (stereo not given)	none (no result: Rab9 promoter act, NPC1 promoter act, Luc counter, ELG1 genotoxic)
COc1ccc(/C=C2\N=C(C)OC2=O)cc1OC(C)=O	none (no result: Luc counter, SMN2 splice up)
Cc1cccc(-n2ccnc2SCC(=O)Nc2nccs2)c1	Rab9 promoter act 3.5µM, NPC1 promoter act inconclusive, FLuc counter inconclusive (no result: Luc counter, SMN2 splice up)
O=C1N/C(=C/c2ccc(N3CCOCC3)o2)C(=O)N1c1cccc(Cl)c1	Rab9 promoter act inconclusive, FLuc counter 21.3µM
Cc1ccc(SCC(=O)N=C2NC(=O)CS2)cc1	FLuc counter 15.1µM (no result: Luc counter, SMN2 splice up)
COc1ccc(-c2csc(/C(C#N)=C\c3ccc(OC)c([N+](=O)[O-])c3)n2)cc1	none
CC1=C(C(=O)Nc2ccc(C)cc2C)C(c2ccccc2F)n2nc(SCC(=O)c3ccc(C)cc3)nc2N1 (stereo not given)	none (no result: Rab9 promoter act, NPC1 promoter act, Luc counter, SMN2 splice up, ELG1 genotoxic)
Cc1cccc(C(=O)N2CCCC(c3nc(-c4ccc(C)o4)no3)C2)c1 (stereo not given)	Rab9 promoter act 3.98µM, NPC1 promoter act inconclusive, FLuc counter inconclusive (no result: Luc counter, SMN2 splice up)
Cc1cc(C)cc(OCC(=O)NCC(c2ccc(Cl)cc2)N2CCCCC2)c1 (stereo not given)	none (no result: Rab9 promoter act, NPC1 promoter act, Luc counter, SMN2 splice up, ELG1 genotoxic)
CCc1ccc(OCC(=O)NNC(=S)NC(=O)C2CC2)c(Br)c1	FLuc counter 9.53µM, ELG1 genotoxic inconclusive (no result: Luc counter, SMN2 splice up)
